# Measured values: the supplement of paper PMC6555819
# Experiments:
# Experiment in all cases: PBM binding z-score (relative to random genomic background probes); higher = stronger binding; sequences stand for … in GC…GCGATTGACAGCGTAGAATGAAGG
# [1] = test system: FXR:RXRa (NR concentration 270 nM, RXRa partner concentration 90 nM)
# Outline: (§1)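 Ligand-free nuclear receptor dimers were applied to custom Agilent 4×180K protein-binding microarrays whose double-stranded probes carried direct-repeat seeds, single-nucleotide variants, half-site ablations and random human genomic background sequences in 34-nt variable regions. Incubation lasted 1 h. Binding z-scores were computed against the random background probes from regression-normalized fluorescence.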
# [2] = test system: LXRa:RXRa (NR concentration 270 nM, RXRa partner concentration 90 nM)
# Outline: as §1
# [3] = test system: LXRa homodimer (NR concentration 270 nM)
# Outline: as §1
# [4] = test system: LXRb:RXRa (NR concentration 270 nM, RXRa partner concentration 90 nM)
# Outline: as §1
# [5] = test system: LXRb homodimer (NR concentration 270 nM)
# Outline: as §1
# [6] = test system: PPARa:RXRa (NR concentration 270 nM, RXRa partner concentration 90 nM)
# Outline: as §1
# [7] = test system: PPARg:RXRa (NR concentration 180 nM, RXRa partner concentration 90 nM)
# Outline: as §1
# [8] = test system: PPARg:RXRa 270nM:90nM, anti-RXR (NR concentration 270 nM, RXRa partner concentration 90 nM)
# Outline: as §1
# [9] = test system: PPARg:RXRa 30nM:10nM, anti-RXR (NR concentration 30 nM, RXRa partner concentration 10 nM)
# Outline: as §1
# [10] = test system: PPARg:RXRa 90nM:30nM, anti-RXR (NR concentration 90 nM, RXRa partner concentration 30 nM)
# Outline: as §1
# [11] = test system: PPARg:RXRa DBDmut IVT, anti-RXR (DBD mutation: RXRa K156A/R161A, NR concentration 270 nM, RXRa partner concentration 90 nM)
# Outline: as §1
# [12] = test system: PPARg:RXRa IVT, anti-PPARg (NR concentration 270 nM, RXRa partner concentration 90 nM)
# Outline: as §1
# [13] = test system: PPARg DBDmut:RXRa IVT, anti-PPARg (DBD mutation: PPARg1 K132A/R137A, NR concentration 270 nM, RXRa partner concentration 90 nM)
# Outline: as §1
# [14] = test system: PPARg DBDmut IVT, anti-PPARg (DBD mutation: PPARg1 K132A/R137A, NR concentration 270 nM)
# Outline: as §1
# [15] = test system: PPARg homodimer (NR concentration 180 nM)
# Outline: as §1
# [16] = test system: PXR:RXRa (NR concentration 270 nM, RXRa partner concentration 90 nM)
# Outline: as §1
# [17] = test system: PXR homodimer (NR concentration 270 nM)
# Outline: as §1
# [18] = test system: RARa:RXR (NR concentration 270 nM, RXRa partner concentration 90 nM)
# Outline: as §1
# [19] = test system: RARa homodimer (NR concentration 270 nM)
# Outline: as §1
# [20] = test system: RARb:RXRa (NR concentration 270 nM, RXRa partner concentration 90 nM)
# Outline: as §1
Sequence,PBM binding z-score [1],PBM binding z-score [2],PBM binding z-score [3],PBM binding z-score [4],PBM binding z-score [5],PBM binding z-score [6],PBM binding z-score [7],PBM binding z-score [8],PBM binding z-score [9],PBM binding z-score [10],PBM binding z-score [11],PBM binding z-score [12],PBM binding z-score [13],PBM binding z-score [14],PBM binding z-score [15],PBM binding z-score [16],PBM binding z-score [17],PBM binding z-score [18],PBM binding z-score [19],PBM binding z-score [20]
GATACAGGGTCTAGGCCAGAGTACGCGTATTGAT,-0.772,-0.631,-0.516,-0.894,-1.47,-0.516,0.629,0.0439,-0.269,-0.108,-0.37,0.257,-1.76,-0.427,-0.543,-0.687,-0.433,-0.694,-0.222,0.0286
TCATATAGGTAAATGCTAGGAGAAAGTCCGATCT,0.665,0.615,0.0582,0.346,0.0208,0.892,0.807,2.25,3.95,3.15,3.74,1.59,1.52,1.09,0.813,0.458,0.215,0.385,0.843,0.136
CATACAGGTTCAGCTAGGCCAGAGTAGGGACGGC,0.788,1.03,-0.0766,0.293,-0.03,1.21,0.629,0.338,-0.155,0.0738,-0.2,0.213,0.171,0.0145,0.268,0.759,0.121,0.691,-0.0156,1.44
TCTTGTAGATCAATATAGGTTAAGAAAGTGCGCT,0.801,2.72,0.469,1.28,0.58,1.97,0.81,2.09,3.36,2.56,2.95,2.98,1.55,1.13,0.797,1.67,0.304,1.4,1.22,0.676
GCTTACGGGTCAATGGTTATAGCATGAATAGAAT,4.8,2.75,-0.289,2.89,0.196,4.78,4.3,4.54,1.86,3.57,3.66,3.16,0.504,0.889,1.06,2.21,0.167,3.03,0.149,3.43
CGTCACAGTTCAAGGTAACGTAACAGAAAGCAGC,2.2,1.91,0.443,1.52,0.237,2.46,1.29,1.19,0.243,0.61,0.275,1.23,0.33,0.734,0.946,1.93,0.75,1.78,0.462,2.73
